Consider 25 compounds from the supplement of paper PMC3898565.

Structures can show the parent of a compound that is named as a salt. ± gives the uncertainty stated by the source.
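Further: viable cell number estimated from Alamar Blue fluorescence read at 560/90, part of a single-dose primary screen of an FDA-approved drug library.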

For the assay, the system named is U87. In words: cell viability relative to vehicle control; higher = less growth inhibition (less active). Conditions: 10 µM; 72 h.
Take `CC(=O)CCCCn1cnc2c1c(=O)n(C)c(=O)n2C`: the cell viability is 105 ± 1.2%.
Regarding `O=C1Nc2ccccc2/C1=C1/Nc2ccccc2C1=O` [indirubin], the cell viability is 99.6 ± 1.4%.
As to `COc1ccc(/C=C/C(=O)Nc2ccccc2C(=O)O)cc1OC`, the cell viability amounted to 104 ± 1.1%.
As to `CC(C)(C)NC(=O)[C@H]1CC[C@H]2[C@@H]3CC[C@H]4NC(=O)C=C[C@]4(C)[C@H]3CC[C@]12C`, the cell viability worked out at 104.8 ± 0.76%.
`O=c1[nH]cnc2c1ncn2[C@H]1CC[C@@H](CO)O1`: the cell viability was found to be 105 ± 2.5%.
As to `CC(C)(C)NC(=O)[C@@H]1C[C@@H]2CCCC[C@@H]2CN1C[C@@H](O)[C@H](Cc1ccccc1)NC(=O)[C@H](CC(N)=O)NC(=O)c1ccc2ccccc2n1`, the cell viability amounted to 96.4 ± 2.6%.
As to `Cc1[nH]c(=O)c(C#N)cc1-c1ccncc1`, the cell viability is 109 ± 2.6%.
On to `CCC1=C[C@H]2CN(C1)Cc1c([nH]c3ccccc13)[C@@](C(=O)OC)(c1cc3c(cc1OC)N(C)[C@H]1[C@@](O)(C(=O)OC)[C@H](OC(C)=O)[C@]4(CC)C=CCN5CC[C@]31[C@@H]54)C2` [Vinorelbine Bitatrate], for which the cell viability came out at 18 ± 5%.
For the compound `CCCCc1oc2ccccc2c1C(=O)c1cc(I)c(OCCN(CC)CC)c(I)c1` [Amiodarone], the cell viability is 105 ± 1.1%.
Regarding `O=C1[C@H]2CCCC[C@H]2C(=O)N1CCCCN1CCN(c2nsc3ccccc23)CC1`, the cell viability came out at 102 ± 2.2%.
To `CC(C)c1ccc2c(c1)c(SC(C)(C)C)c(CC(C)(C)C(=O)O)n2Cc1ccc(Cl)cc1` belongs 99 ± 1.3%.
As to `CCOc1cc(N)c(Cl)cc1C(=O)NCC1CN(Cc2ccc(F)cc2)CCO1` (stereo not given), the cell viability was found to be 108 ± 1.4%.
As for `CCc1ccc(CCOc2ccc(CC3SC(=O)NC3=O)cc2)nc1` (stereo not given), the cell viability turned out to be 105 ± 3.6%.
Next, `CC(=O)[C@]1(O)Cc2c(O)c3c(c(O)c2[C@@H](O[C@H]2C[C@H](N)[C@H](O)[C@H](C)O2)C1)C(=O)c1ccccc1C3=O` [Idarubicin HCL]: 31.6 ± 2.3%; `CNCCCC12CCC(c3ccccc31)c1ccccc12` [Maprotilline HCl]: 102 ± 1.5%; `COc1cc(/C=C/c2ccc(O)cc2)cc(OC)c1`: 100.4 ± 0.43%.
As to `CC(=O)[C@H]1CC[C@H]2[C@@H]3CCC4=CC(=O)CC[C@]4(C)[C@H]3CC[C@]12C`, the cell viability was 107 ± 3%.
Regarding `C[C@H](CCC(=O)O)[C@H]1CC[C@H]2[C@@H]3C(=O)C[C@@H]4CC(=O)CC[C@]4(C)[C@H]3CC(=O)[C@]12C`, the cell viability was found to be 103.4 ± 0.82%.
Turning to `CC[C@H]1OC(=O)[C@H](C)[C@@H](O[C@H]2C[C@@](C)(OC)[C@@H](O)[C@H](C)O2)[C@H](C)[C@@H](O[C@@H]2O[C@H](C)C[C@H](N(C)C)[C@H]2O)[C@](C)(OC)C[C@@H](C)C(=O)[C@H](C)[C@@H](O)[C@]1(C)O`, the cell viability was found to be 107 ± 1.2%.
Take `CO[C@H]1O[C@@H]2O[C@@]3(C)CC[C@H]4[C@H](C)CC[C@@H]([C@H]1C)[C@@]24OO3`: the cell viability was found to be 107 ± 2.1%.
Consider `CN1[C@@H]2CC[C@H]1C[C@@H](OC(=O)c1c[nH]c3ccccc13)C2`, for which the cell viability is 105.3 ± 0.81%.
In the case of `O=C(O)COCCN1CCN([C@H](c2ccccc2)c2ccc(Cl)cc2)CC1`, the cell viability came to 101.2 ± 0.57%.
To `Nc1[nH]c(=O)ncc1F` belongs 102 ± 1.7%; to `O=C(O)c1cc(/N=N/c2ccc(S(=O)(=O)Nc3ccccn3)cc2)ccc1O`, 102 ± 1.6%; to `O=C(O[C@@H]1Cc2c(O)cc(O)cc2O[C@@H]1c1cc(O)c(O)c(O)c1)c1cc(O)c(O)c(O)c1` [Epigallocatechin gallate], 77.8 ± 4.2%.
